Calls of active or inactive are those of the source. Unless noted, how the calls were made is not given here.
Assays:
[1] = A549 cell viability effects, profiling panel, calcein-AM fluorescence, 48 h, basal (AID 1162); conditions: higher = more signal; further: test concentration not given here
[2] = adipocyte viability effects, profiling panel, cell-based, 3T3-L1 adipocytes, calcein-AM fluorescence, 48 h, basal (AID 1163); conditions: 3T3-L1 adipocytes viability, higher = more signal; further: test concentration not given here
[3] = HepG2 cell viability effects, profiling panel, calcein-AM fluorescence, 48 h, basal (AID 1164); conditions: higher = more signal; further: test concentration not given here
[4] = MM1S cell viability effects, profiling panel, calcein-AM fluorescence, 48 h, basal (AID 1165); conditions: higher = more signal;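 further: viability of MM1S multiple myeloma cells under basal unstimulated conditions; test concentration not given here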
[5] = basal RPMI8226 viability, no added stimulus, profiling panel, cell-based, calcein-AM fluorescence, 48 h, PK04 Diversity Set (AID 1166); conditions: RPMI8226 myeloma viability, higher = more signal;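 further: cells grown under basal conditions without added stimulus; test concentration not given here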
[6] = basal HepG2 mitochondrial membrane potential changes, profiling panel, cell-based, JC-1 fluorescence, 24 h, 100 nL compound (AID 1167); conditions: higher = more signal; further: test concentration not given here
[7] = basal 3T3-L1 adipocyte mitochondrial potential changes, profiling panel, cell-based, JC-1 fluorescence, 3T3-L1 adipocytes, 24 h, 100 nL compound (AID 1168); conditions: JC-1 mitochondrial fluorescence, higher = more signal, called active from +8 up or from −8 down; further: test concentration not given here
[8] = basal RPMI8226 mitochondrial membrane potential changes, profiling panel, cell-based, JC-1 fluorescence, 24 h, 100 nL compound (AID 1169); conditions: RPMI8226 myeloma, JC-1 mitochondrial potential fluorescence, higher = more signal; further: test concentration not given here
[9] = basal MM1S mitochondrial membrane potential changes, profiling panel, cell-based, JC-1 fluorescence, 24 h, 100 nL compound (AID 1170); conditions: higher = more signal; further: test concentration not given here
[10] = A549 lung cancer cell viability effects, profiling panel, resazurin fluorescence, 24 h, PK04 Diversity Set (AID 1171); conditions: higher = more signal, called active from +8 up or from −8 down; further: test concentration not given here
[11] = HepG2 liver cancer cell viability effects, profiling panel, resazurin fluorescence, 24 h, PK04 Diversity Set (AID 1172); conditions: higher = more signal; further: test concentration not given here
[12] = basal S. cerevisiae growth modulation, no modifier, primary screen, OD600, strain BY4716, 24 h, basal condition (AID 1173); conditions: OD600, 24 h, higher = more signal, called active from +8 up or from −8 down
[13] = MM1S myeloma cell viability, profiling panel, resazurin fluorescence, basal, 24 h, PK04 Diversity Set (AID 1174); conditions: higher = more signal, called active from +8 up or from −8 down;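 further: MM1S multiple myeloma cell line; test concentration not given here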
[14] = molecular target: Dihydroorotate dehydrogenase (quinone), mitochondrial (Plasmodium falciparum (isolate 3D7)) (UniProt Q08210); experiment: PfDHODH enzyme inhibitors, primary screen, biochemical, C-terminal His tag, absorbance 600 nm (AID 1175); conditions: DCIP absorbance 600 nm, higher = more signal, called active from +8 up or from −8 down;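 further: recombinant parasite enzyme with a five histidine tag at its C terminus; test concentration not given here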
[15] = P. aeruginosa biofilm formation inhibitors, primary screen, strain PAO1, LB-PBS medium, absorbance 600 nm (AID 1176); further: test concentration not given here; conditions: P. aeruginosa PAO1 growth/biofilm, A600, 12 h; higher = more signal
[16] = S. cerevisiae RM11-1a growth modifiers, primary screen, strain RM11-1a, OD600, basal, 24 h (AID 1177); conditions: OD600, 24 h, higher = more signal, called active from +8 up or from −8 down;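 further: cultures grown under basal conditions with no added stressor; test concentration not given here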
[17] = E. coli acrAB mutant growth effects, primary screen, E. coli filamentation inducers, strain DRC39, OD650, 24 h (AID 1178); conditions: higher = more signal, called active from +8 up or from −8 down;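 further: growth measured as culture turbidity by optical density at 650 nm; test concentration not given here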
[18] = E. coli acrAB mutant growth effects, primary screen, E. coli filamentation inducers, strain DRC39, OD650, 48 h (AID 1179);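 further: screen aims at cell division blockers that make cells filament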; conditions: E. coli DRC39 delta-acrAB growth, higher = more signal, called active from +8 up or from −8 down
[19] = RPMI8226 myeloma cell viability, profiling panel, resazurin fluorescence, basal, 24 h, PK04 Diversity Set (AID 1180); conditions: higher = more signal;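 further: RPMI8826 multiple myeloma cell line at 5000 cells per well; test concentration not given here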
[20] = molecular target: E3 ubiquitin-protein ligase XIAP (Homo sapiens) (UniProt P98170); experiment: XIAP binders, primary screen, biophysical, small-molecule microarray, fluorescence 635 nm (AID 1181); conditions: small-molecule microarray binding, higher = more signal;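 further: score merges 667 nm emission and signal to noise over triplicate slides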
E3 ubiquitin-protein ligase XIAP (Homo sapiens), sequence (P98170 whole entry, looked up): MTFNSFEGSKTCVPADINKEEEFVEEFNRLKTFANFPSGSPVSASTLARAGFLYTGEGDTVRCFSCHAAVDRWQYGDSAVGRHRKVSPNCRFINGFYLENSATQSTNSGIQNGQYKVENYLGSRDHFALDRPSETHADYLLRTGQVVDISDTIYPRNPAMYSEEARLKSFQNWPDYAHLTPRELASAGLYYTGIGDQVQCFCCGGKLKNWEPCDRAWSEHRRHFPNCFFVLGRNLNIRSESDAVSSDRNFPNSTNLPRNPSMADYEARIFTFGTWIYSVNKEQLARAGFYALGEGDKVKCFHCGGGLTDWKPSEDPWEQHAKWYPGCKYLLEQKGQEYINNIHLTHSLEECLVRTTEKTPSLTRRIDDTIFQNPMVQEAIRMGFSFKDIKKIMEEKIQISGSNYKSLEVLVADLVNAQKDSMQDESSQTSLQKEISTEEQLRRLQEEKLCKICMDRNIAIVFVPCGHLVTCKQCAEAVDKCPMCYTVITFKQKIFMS

Dihydroorotate dehydrogenase (quinone), mitochondrial (Plasmodium falciparum (isolate 3D7)), sequence (Q08210 whole entry, looked up): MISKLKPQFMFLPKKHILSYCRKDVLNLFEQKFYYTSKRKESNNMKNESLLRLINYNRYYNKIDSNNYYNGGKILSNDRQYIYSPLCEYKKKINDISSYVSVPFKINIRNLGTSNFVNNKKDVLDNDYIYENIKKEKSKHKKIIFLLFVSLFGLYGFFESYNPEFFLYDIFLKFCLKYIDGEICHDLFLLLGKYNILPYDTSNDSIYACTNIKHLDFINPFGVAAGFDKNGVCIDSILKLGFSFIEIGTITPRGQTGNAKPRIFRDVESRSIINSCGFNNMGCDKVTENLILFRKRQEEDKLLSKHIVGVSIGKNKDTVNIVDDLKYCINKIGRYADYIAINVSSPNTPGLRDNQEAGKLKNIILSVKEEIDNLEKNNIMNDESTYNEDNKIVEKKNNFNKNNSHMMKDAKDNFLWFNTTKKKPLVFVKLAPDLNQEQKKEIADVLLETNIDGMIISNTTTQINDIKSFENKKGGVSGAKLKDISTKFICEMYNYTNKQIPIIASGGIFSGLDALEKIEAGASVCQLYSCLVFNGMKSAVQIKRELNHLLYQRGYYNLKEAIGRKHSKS

| Compound | z-score [1] | z-score [2] | z-score [3] | z-score [4] | z-score [5] | z-score [6] | z-score [7] | z-score [8] | z-score [9] | z-score [10] | z-score [11] | z-score [12] | z-score [13] | composite z-score [14] | z-score [15] | z-score [16] | z-score [17] | z-score [18] | z-score [19] | composite z-score [20] |
| --- | --- | --- | --- | --- | --- | --- | --- | --- | --- | --- | --- | --- | --- | --- | --- | --- | --- | --- | --- | --- |
| CC(C)C[C@@H]1NC(=O)[C@@H]2C[C@H](C(=O)O)[C@H](c3cccc(OCCO)c3)N2C1=O | 0.196 | 0.237 | -0.404 | 0.101 | -0.57 | 0.555 | -0.531 (inactive) | 0.719 | 0.897 | 0.0499 (inactive) | -0.314 | -0.0664 (inactive) | 0.254 (inactive) | -1.16 (inactive) | -0.447 (inactive) | -0.747 (inactive) | 0.398 (inactive) | -0.263 (inactive) | 0.294 | -0.059 |
| COc1ccc(C(=O)Nc2ccc(CN3C(=O)[C@]4(O[C@H](CCO)[C@@H]([Si](C)(C)c5ccc(OC)cc5)[C@@H]4C)c4ccccc43)cc2)cc1 | -3.8 | -0.0656 | -4.64 | -2.62 | -4.35 | -2.72 | 1.36 (inactive) | -1.06 | -2.28 | -3.79 (inactive) | -5.44 | -3.84 (inactive) | -9.1 (active) | 0.132 (inactive) | 2.16 (inactive) | 4.35 (inactive) | 0.65 (inactive) | -0.416 (inactive) | -6.25 | 0.0623 |
| C=CCN1C(=O)[C@@]2(CC=C)N=C(c3ccc(OCCCO)cc3)O[C@H]2c2ccccc21 | 0.248 | 1.68 | -0.515 | -3.41 | -3.72 | 1.62 | 2.61 (inactive) | -1.02 | -2.1 | -2.08 (inactive) | -0.492 | -2.87 (inactive) | -3.88 (inactive) | -1.17 (inactive) | 2.21 (inactive) | 0.113 (inactive) | 1.19 (inactive) | 2.46 (inactive) | -3.54 | 0.0842 |
| O=C1C2C=CC(C(O)CCc3ccccc3)N(Nc3ccccc3F)C2C(=O)N1c1ccccc1 (stereo not given) | -0.804 | 0.255 | -0.31 | 0.596 | -1.46 | -0.257 | 0.377 (inactive) | -0.448 | -0.515 | 0.387 (inactive) | 0.0011 | 0.14 (inactive) | 0.209 (inactive) | -0.442 (inactive) | 0.0083 (inactive) | -0.253 (inactive) | -0.837 (inactive) | 0.0277 (inactive) | 0.799 | 0.272 |
